# High-throughput results as filed in PubChem BioAssay.
# A selection: hits, their analogues and other compounds. The true share with any hit is near 7.4%.
# HEK293 tox: Cytotoxic Profiling in HEK 293 Cell Line of Diverse Libraries Using Quantitative High-Throughput Screening; HEK 293 viability, ATP luminescence (CellTiter-Glo), 48-72 h; Potency, µM (doses to about 115 µM), for the others: at the top dose activity change, negative = cytotoxicity, actives largely listed as inhibitors; AID 1345083, 2018; hit rate 6.6% among 94,000; also: nearly all actives have a fitted effect of over 60% in size
#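 HEK 293 cells at 250 cells/well were exposed to compounds by pintool transfer for 48 or 72 hr at 37 degree Celsius, 5% CO2. Viability was read as ATP-coupled luminescence with CellTiter-Glo after 10 min at room temperature.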
# Luciferase inh: Firefly luciferase inhibition profiling of diverse chemical library using quantitative high-throughput screening; Luciferin 4-monooxygenase (Photinus pyralis), P08659; purified P. pyralis luciferase, luminescence, biochemical; Potency, µM (doses to about 115 µM), most hits filed as inhibitors; hit rate 2.5% among 76,000; AID 1347043, 2019; also: nearly all actives have a fitted effect of over 65% in size
# Target sequence (P08659 whole entry, looked up): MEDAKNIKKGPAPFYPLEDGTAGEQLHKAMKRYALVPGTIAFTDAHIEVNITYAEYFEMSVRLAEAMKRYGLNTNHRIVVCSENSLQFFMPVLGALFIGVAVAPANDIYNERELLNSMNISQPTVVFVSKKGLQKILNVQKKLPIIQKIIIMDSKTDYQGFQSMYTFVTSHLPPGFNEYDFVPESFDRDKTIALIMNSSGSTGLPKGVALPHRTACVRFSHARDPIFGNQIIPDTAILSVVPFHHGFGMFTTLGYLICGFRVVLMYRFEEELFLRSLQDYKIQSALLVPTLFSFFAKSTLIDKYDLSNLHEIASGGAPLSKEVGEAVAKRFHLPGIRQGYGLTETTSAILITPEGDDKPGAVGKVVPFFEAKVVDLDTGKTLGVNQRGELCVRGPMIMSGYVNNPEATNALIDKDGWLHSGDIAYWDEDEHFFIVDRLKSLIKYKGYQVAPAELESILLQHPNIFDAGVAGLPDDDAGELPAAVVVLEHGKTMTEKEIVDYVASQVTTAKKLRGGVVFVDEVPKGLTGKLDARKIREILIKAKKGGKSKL
#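 FLuc 10nM, D-luciferin 10uM, ATP 10uM, Mg acetate 10mM, Tris acetate pH 7.5, Tween/BSA; cpd qHTS; enzyme added last; CCD luminescence.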
# 3T3 cytotox: Cytotoxic Profiling in NIH 3T3 Cell Line of Diverse Libraries Using Quantitative High-Throughput Screening; NIH 3T3 viability, CellTiter-Glo ATP luminescence, 48-72 h; Potency, µM (doses to about 96.7 µM), for inactives: at the top dose activity change, negative = cytotoxicity, most hits filed as inhibitors; hit rate 4.3% among 94,000; AID 1345082, 2018; also: nearly all actives have a fitted effect of over 55% in size
#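 Cells were seeded at 400 per well, treated with pin-transferred compound, and kept 48 or 72 hr at 37 °C before CellTiter-Glo addition and luminescence imaging of cellular ATP.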
# NPR1 antag: Natriuretic polypeptide receptor (hNpr1) antagonism - Primary qHTS; Atrial natriuretic peptide receptor 1 (Homo sapiens), P16066; HEK293 hNpr1 GloSensor cGMP, ANP-stimulated luminescence; Potency, µM (top dose mostly 46.3 µM), inactives show top-dose activity change, negative = inhibition, hits mostly inhibitors; hit rate 1.6% among 76,000; calls by dose curve; also: nearly all actives have a fitted effect of over 60% in size
#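 Compound pre-incubated 30 min at room temperature on GloSensor-loaded HEK293 cells stably carrying hNpr1 and the pGS-40F cGMP biosensor. Stimulation uses hNppA at 0.1 nM final; luminescence is taken at baseline and 20 min post-agonist.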
# HEK293 viab: GF-AFC viability counterscreen for inhibitors of alpha-synuclein gene (SNCA) expression | HEK-293-SNCA-luc viability, GF-AFC fluorescence, 24 h | Potency, µM (doses to about 57.1 µM), inactives show at the top dose activity change, negative = cytotoxicity, usual class: cytotoxic | hit rate 0.12% among 150,000 | AID 1671193, 2021;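 also: 0% = DMSO-treated cells and -100% = medium-only wells without cells; nearly all actives have a fitted effect of over 30% in size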
#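 HEK-293-SNCA-luc cells (1500/well) plated 24 h, then exposed 24 h to a dilution series; GF-AFC added 30 min at 37C, fluorescence 405/540 nm; normalised to medium-only and DMSO wells, Hill fit.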
# SNCA expr inh: Primary qHTS assay for inhibitors of alpha-synuclein gene (SNCA) expression; HEK-293 SNCA-luciferase knock-in, luminescence, 24 h; Potency, µM (highest dose often 57.2 µM), inactives show at the highest dose activity change, negative = inhibition, most hits filed as inhibitors; hit rate 0.17% among 140,000;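 also: plate controls were DMSO cells for no effect and cell-free wells for full effect; nearly all actives have a fitted effect of over 45% in size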
# The depositor's hits bear a star; i = inactive; ? = inconclusive; . = no result given; [ ] = remark or other dose. Unless noted, calls follow the shape of the dose curve; as a rule, active = well fitted curve in the direction sought with a large enough effect; inconclusive = small, poorly fitted or top-dose-only effect, or another doubt; inactive = no such curve, though single readings can be large; an effect the other way counts as inactive or inconclusive. Unless noted, % is scaled to controls: 0 for no effect and ±100 for the full control effect; potency is read from the fitted curve at half-maximal effect.
SMILES,HEK293 tox,Luciferase inh,3T3 cytotox,NPR1 antag,HEK293 viab,SNCA expr inh
COc1ccc(NC(=O)c2ccc3c(c2)NC(C)(COc2ccc4[nH]ccc4c2)CO3)cn1 (stereo not given),?,i,?,-27%,-9%,-14%
COc1ccc(-c2cn3cc(C(=O)N4CCN(C)CC4)nc3s2)cc1,?,.,-20%,.,6%,153%
Cc1ccccc1-c1ccc2c(n1)CN(CCOc1ccccc1)C(=O)CO2,?,i,?,-21%[70.6 µM],-3%[87.6 µM],-27%[87.6 µM]
CC(NC(=O)c1ccc2cccc(F)c2n1)c1ccccc1-n1cccn1 (stereo not given),?,35µM*,?,-2%,-12%,-5%
CC1(C)[C@H]2CC[C@@H](CNC(=O)c3cccc(Cl)c3)[C@@H]1C2,79µM*,i,?,2%[70.6 µM],-5%[87.6 µM],-8%[87.6 µM]
COc1ccc(-c2cc(C[C@H]3CNCC[C@H]3CC(=O)NCc3ccccc3OC)no2)cc1,?,i,71µM*,-6%,4%,-28%
N#Cc1ccc(CN2CCc3n[nH]c(=O)n3CC2)cc1,i,i,0%,-9%,1%,8%
CC1(C)[C@H]2CC[C@@H](CNC(=O)c3cccnc3)[C@@H]1C2,-32%[172 µM],i,?,-20%[70.6 µM],9%[87.6 µM],-13%[87.6 µM]
O=C(c1ccc2c(c1)OCO2)N1CCN2C(=O)N(Cc3ccccc3)C(=O)[C@H]2C1,-10%[172 µM],i,-25%[174 µM],-2%[70.6 µM],-3%[87.6 µM],-14%[87.6 µM]
Cn1ncc2c(C(=O)NCC3CC3)cc(-c3ccc(C(F)(F)F)cc3)nc21,32µM*,.,?,.,.,.
Cc1cc(=O)n(CC(=O)Nc2cccc(Cl)c2)c(N(C)Cc2ccccc2)n1,?,i,?,?,-5%,-16%
Fc1ccc(-c2cnc3n2C[C@H](CNCc2ccc4c(c2)OCO4)OC3)cc1,100µM*,i,89µM*,?,-3%[87.6 µM],?
CC(C)c1cc(C(=O)N2CCCC(c3ccccc3)(c3ccccc3)C2)n(C)n1,?,i,?,-3%,-14%,-23%
C[C@@H]1C(=O)O[C@H]2[C@H]1CC[C@@]1(C)Cc3sc(NC(=O)Nc4ccc(Oc5ccccc5)cc4)nc3[C@@H](C)[C@H]21,?,?,?,5%,-3%,2%
CCOCCOC(=O)/C=C/c1ccc(OC)cc1,.,.,.,.,-33%[23.9 µM],6%[25.6 µM]
Cc1cc(Cl)ccc1S(=O)(=O)N1CCC(Oc2ccc(C(N)=O)cn2)CC1,25µM*,i,?,?,?,-29%
CC(C)CCN1CCOc2cc(C(=O)N(C)c3cccnc3)ccc2C1,112µM*,i,?,-15%[70.6 µM],-3%[87.6 µM],?
COc1ccccc1-c1cccc(CN2CCC(NC(=O)c3ccccc3F)CC2)c1,?,.,?,.,1%,2%
CN1C[C@@H](NS(=O)(=O)c2ccccc2)C[C@H]1c1nc(-c2ccccn2)no1,-27%[172 µM],22µM*,?,-28%[70.6 µM],-17%[87.6 µM],-11%[87.6 µM]
CC(C)n1cc(CN(C)C(=O)c2cc(COc3ccccc3)on2)cn1,?,?,?,0%,-5%,22%
O=C(CCC1CCN(c2cc(NC3CC3)ncn2)CC1)NCc1ccc(F)cc1,-6%,?,-3%,-4%,5%,?
C[C@H]1/C=C/C=C/C=C/C=C/C=C/[C@@H](O)[C@H](C(=O)O)[C@H](O)C[C@H](O)CCC[C@H](O)C[C@H](O)C[C@H](O)[C@@H](C)C(=O)O[C@@H]1C,.,.,.,.,-3%[23.9 µM],.
CCOc1ccccc1C(=O)N1CCN(c2cc(-c3ccc(Cl)cc3)[nH]n2)CC1,35µM*,i,18µM*,-28%,-12%,-15%
Cc1nc(-c2ccc(F)cc2)n(CC(=O)Nc2cccc(C(F)(F)F)c2)c(=O)c1CCO,20µM*,i,22µM*,?,?,?
COc1ccc2nc([C@H]3CCN(CC(C)C)C3)[nH]c2c1,89µM*,i,112µM*,-14%[70.6 µM],-5%[87.6 µM],100%[87.6 µM]
SMILES,HEK293 tox,Luciferase inh,3T3 cytotox,NPR1 antag,HEK293 viab,SNCA expr inh
CN(C)CCNC(=O)c1cc(-c2ccccc2F)cc2c1OCCN2Cc1cccnc1,63µM*,i,40µM*,-25%[70.6 µM],?,?
COc1ccc2c(c1)c(CN1CCC3(CC1)CC(C(=O)N1CCOCC1)N(C)C3)cn2C (stereo not given),?,i,?,0%,1%,10%
CCOCCNC(=O)C1CCN(C(=O)c2ccc(-c3ccccc3OC)cc2)CC1,-2%,.,-6%,.,3%[12.5 µM],2%
CC1(C)[C@H](Cc2cc(COc3ccccc3)on2)C[C@@H]1NC(=O)C1CCC1,35µM*,i,?,?,-31%[87.6 µM],-21%[87.6 µM]
Cc1cc(C)c(CNC(=O)c2cc(-c3cccnc3)cc3c2OCCN3C(C)C)c(=O)[nH]1,100µM*,i,?,0%[70.6 µM],?,10%[87.6 µM]
O=C1CCN(C[C@@H](O)COCc2ccccc2)c2ccc(F)cc2CN1Cc1ccccc1,45µM*,.,?,.,.,.
Cc1ccsc1C(=O)N1CCC(c2nc(-c3ccccc3)no2)C1 (stereo not given),?,i,?,?,6%,23%
CNC(=O)CCn1ncc2cc(OC3CCc4cccc(-c5ccncc5)c43)ccc21 (stereo not given),100µM*,i,?,3%[70.6 µM],-18%[87.6 µM],?
Cc1nn(-c2ccc(F)cc2)c(C)c1[C@@H]1C=C[C@@H](NCc2ccc(C(C)C)cc2)C1,11µM*,i,10µM*,?,?,?
Fc1ccc(-c2ccc3ncc(Nc4ncccn4)n3n2)cc1,-19%[172 µM],i,?,9%[70.6 µM],7%[87.6 µM],22%[87.6 µM]
COc1ccc(-c2cn3cc(C(=O)N4CCOCC4)nc3s2)cc1,63µM*,.,?,.,-8%[87.6 µM],-87%[87.6 µM]
COc1ccnc(N2CCC(CO)(Cc3ccccc3C(F)(F)F)CC2)n1,?,i,?,-7%,13%,-22%
COc1cccc(-c2nccn2C2COC3(CCCC3)C2)c1OC (stereo not given),?,i,-24%,2%,3%,-21%
O=C(CC1CCOCC1)NCc1cccc(F)c1,-4%,i,3%,1%,1%[12.5 µM],?
